PubChem BioAssay
Activity calls are given as the source filed them. Unless noted, the rule behind the calls is not given here.

What was measured:
[1] = test system: Wnt5a (protein binding on small-molecule microarray); assay: Wnt5a binders on small-molecule microarray, primary screen, biophysical, 635/667 nm fluorescence (AID 1142); settings: 635 nm fluorescence, higher = more signal;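 note: fluorescence read at 667 nm with signal to noise per printed feature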
[2] = cell viability in Huh7 cells, primary screen, cytotoxicity control for HCV replication inhibitor project, CellTiter-Glo luminescence, basal, 48 h (AID 1143); settings: Huh7 HCV replicon, higher = more signal, called active from +8 up or from −8 down;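 note: Huh7 hepatoma cells carrying a hepatitis C replication reporter with no stimulus; test concentration not given here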
[3] = P. aeruginosa biofilm formation inhibitors, primary screen, PAO1 strain, BacTiter-Glo luminescence, LB-PBS (AID 1144); settings: 12 h, higher = more signal
[4] = CREB reporter modulators without forskolin, primary screen, cell-based, PC12, CRE-LacZ reporter, unstimulated (AID 1145); settings: no forskolin, luminescence, 4.5 h, higher = more signal, called active from +8 up or from −8 down
[5] = CREB reporter modulators under forskolin, primary screen, cell-based, PC12, CRE-LacZ reporter, forskolin-stimulated (AID 1146); settings: luminescence, 4.5 h, higher = more signal, called active from +8 up or from −8 down;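 note: PC12 cells with 6xCRE LacZ reporter stimulated by forskolin 10 µM; beta-galactosidase reporter signal reflecting CREB driven transcription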
[6] = biological target: Streptavidin (Streptomyces avidinii) (UniProt P22629); assay: streptavidin binders on small-molecule microarray, primary screen, artefact control for SMM compound annotation, biophysical, 635/667 nm fluorescence (AID 1147); settings: streptavidin binding, higher = more signal;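 note: signal reflects streptavidin binding to arrayed compounds as a control protein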
Chain of Streptavidin (Streptomyces avidinii) (P22629 whole entry, looked up): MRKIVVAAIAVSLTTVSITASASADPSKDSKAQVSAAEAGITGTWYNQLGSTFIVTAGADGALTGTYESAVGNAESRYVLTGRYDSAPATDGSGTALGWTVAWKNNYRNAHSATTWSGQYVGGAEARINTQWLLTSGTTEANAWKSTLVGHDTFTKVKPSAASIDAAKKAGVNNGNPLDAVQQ

[7] = small-molecule binders of probe aInhba, primary screen, biochemical, small-molecule microarray, 635/667 nm fluorescence (AID 1148); settings: higher = more signal;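 note: score merges 667nm spot fluorescence with signal-to-noise for antibody binding to printed compounds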
Torsin-1A (Homo sapiens) [8] = biological target: Torsin-1A (Homo sapiens) (UniProt O14656); assay: torsin A binders from cell lysate, primary screen, small-molecule microarray, wild-type, 635/667 nm (AID 1149); settings: COS7 hTOR1A-WT lysate, 635 nm fluorescence, higher = more signal
Chain of Torsin-1A (Homo sapiens) (O14656 whole entry, looked up): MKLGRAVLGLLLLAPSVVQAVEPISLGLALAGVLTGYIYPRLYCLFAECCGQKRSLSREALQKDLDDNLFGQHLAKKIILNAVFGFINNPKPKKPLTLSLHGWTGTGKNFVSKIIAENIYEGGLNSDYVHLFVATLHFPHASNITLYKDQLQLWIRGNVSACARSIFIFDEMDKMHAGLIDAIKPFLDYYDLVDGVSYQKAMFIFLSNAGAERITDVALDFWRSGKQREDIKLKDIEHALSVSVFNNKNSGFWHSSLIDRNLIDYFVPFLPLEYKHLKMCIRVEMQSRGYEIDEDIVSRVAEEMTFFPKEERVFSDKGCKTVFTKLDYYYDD

Torsin-1A (Homo sapiens) [9] = biological target: Torsin-1A (Homo sapiens) (UniProt O14656); assay: small-molecule binders of mutant TOR1A in lysate, primary screen, cell lysate, small-molecule microarray, COS7 lysate, 635/667 nm fluorescence (AID 1150); settings: COS7 hTOR1A mutant lysate, 635 nm fluorescence, higher = more signal;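 note: score pools 667 nm emission and signal to noise measuring lysate protein binding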
[10] = test system: Sonic hedgehog protein (Shh); assay: small-molecule binders of Shh protein, primary screen, biochemical, small-molecule microarray, 635/667 nm fluorescence (AID 1151); settings: small-molecule microarray binding, 635 nm fluorescence; higher = more signal;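 note: Shh protein binding to compounds spotted on small-molecule microarray slides; score combines spot fluorescence intensity with signal-to-noise across triplicate slides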

Structure (SMILES): C=C(C)[C@@H]1CC=C(C(O)C2C=CC3C(=O)N(C)C(=O)C3N2Nc2ccccc2)CC1 (stereo not given in full)
- composite z-score [1]: 0.297
- z-score [2]: 0.435 (inactive)
- z-score [3]: -0.309 (inactive)
- z-score [4]: 0.626 (inactive)
- z-score [5]: 1.26 (inactive)
- composite z-score [6]: 0.178
- composite z-score [7]: 0.0013
- composite z-score (Torsin-1A (Homo sapiens) [8]): 0.425
- composite z-score (Torsin-1A (Homo sapiens) [9]): 0.385
- composite z-score [10]: 1.89

Structure (SMILES): COC(=O)[C@]1(CCC(=O)OC(C)(C)C)N=C(c2ccc(OCCCO)cc2)O[C@@H]1c1ccccc1CN=[N+]=[N-]
- composite z-score [1]: 0.714
- z-score [2]: -4.56 (inactive)
- z-score [3]: 0.283 (inactive)
- z-score [4]: 1.77 (inactive)
- z-score [5]: -0.955 (inactive)
- composite z-score [6]: 0.0874
- composite z-score [7]: 0.24
- composite z-score (Torsin-1A (Homo sapiens) [8]): -0.351
- composite z-score (Torsin-1A (Homo sapiens) [9]): -0.0282
- composite z-score [10]: 0.712

Structure (SMILES): CCCCCCc1nc(-c2ccc(OC)nc2)cc2c1[Si](C(C)C)(C(C)C)O[C@H]2c1ccccc1
- composite z-score [1]: 0.323
- z-score [2]: -0.295 (inactive)
- z-score [3]: 0.0731 (inactive)
- z-score [4]: 0.773 (inactive)
- z-score [5]: 0.03 (inactive)
- composite z-score [6]: 0.111
- composite z-score [7]: 0.136
- composite z-score (Torsin-1A (Homo sapiens) [8]): 0.0114
- composite z-score (Torsin-1A (Homo sapiens) [9]): -0.234
- composite z-score [10]: 1.21

Structure (SMILES): CCN(CC)c1ccc(N2CC=CC34O[C@@H]5C=CCCOC(=O)C5[C@H]3C(=O)N(CCCCCCO)[C@@H]4C2=O)cc1 (stereo not given in full)
- composite z-score [1]: -0.212
- z-score [2]: -1.32 (inactive)
- z-score [3]: -1.35 (inactive)
- z-score [4]: -1.85 (inactive)
- z-score [5]: -0.716 (inactive)
- composite z-score [6]: -0.729
- composite z-score [7]: -0.209
- composite z-score (Torsin-1A (Homo sapiens) [8]): 0.454
- composite z-score (Torsin-1A (Homo sapiens) [9]): 1.57
- composite z-score [10]: -0.179

Structure (SMILES): CN(C)C(=O)[C@@]1(CCS(=O)(=O)c2ccccc2)COC(c2ccc(OCCCO)cc2)=N1
- composite z-score [1]: 0.623
- z-score [2]: -3.66 (inactive)
- z-score [3]: -0.26 (inactive)
- z-score [4]: -0.562 (inactive)
- z-score [5]: -0.793 (inactive)
- composite z-score [6]: 0.0248
- composite z-score [7]: 0.0589
- composite z-score (Torsin-1A (Homo sapiens) [8]): 1.24
- composite z-score (Torsin-1A (Homo sapiens) [9]): 2.51
- composite z-score [10]: -0.977

Structure (SMILES): CC(C)CNC(=O)[C@@]1(Cc2ccccc2I)c2ccccc2C(=O)N(C2CCCCC2)[C@H]1c1ccc(CO)cc1
- composite z-score [1]: 0.705
- z-score [2]: -1.71 (inactive)
- z-score [3]: 0.0484 (inactive)
- z-score [4]: -0.206 (inactive)
- z-score [5]: -0.0769 (inactive)
- composite z-score [6]: -0.346
- composite z-score [7]: 0.23
- composite z-score (Torsin-1A (Homo sapiens) [8]): 0.222
- composite z-score (Torsin-1A (Homo sapiens) [9]): 0.551
- composite z-score [10]: 0.187

Structure (SMILES): COC(=O)C(CC#Cc1ccc2c(c1)[C@]1(C(=O)N2)[C@H](C(=O)Nc2nc3ccccc3s2)[C@H]2C(=O)O[C@H](c3ccccc3)[C@H](c3ccccc3)N2[C@@H]1c1ccc(O)cc1)C(=O)OC
- composite z-score [1]: 0.533
- z-score [2]: -1 (inactive)
- z-score [3]: -0.672 (inactive)
- z-score [4]: 0.155 (inactive)
- z-score [5]: -0.669 (inactive)
- composite z-score [6]: 0.906
- composite z-score [7]: 0.0487
- composite z-score (Torsin-1A (Homo sapiens) [8]): 0.71
- composite z-score (Torsin-1A (Homo sapiens) [9]): 0.964
- composite z-score [10]: 0.967

Structure (SMILES): O=C1C2C=CC(C(O)CCc3ccccc3)N(Nc3ccccc3F)C2C(=O)N1c1ccccc1 (stereo not given)
- composite z-score [1]: 0.43
- z-score [2]: -0.381 (inactive)
- z-score [3]: -0.315 (inactive)
- z-score [4]: -0.331 (inactive)
- z-score [5]: 0.654 (inactive)
- composite z-score [6]: 0.787
- composite z-score [7]: 0.131
- composite z-score (Torsin-1A (Homo sapiens) [8]): 0.204
- composite z-score (Torsin-1A (Homo sapiens) [9]): 0.538
- composite z-score [10]: 0.366

Structure (SMILES): COC(=O)[C@@]1(Cc2ccc(OC)cc2)[C@H]2c3cc(C(=O)N(C)C)n(CCc4ccccn4)c3C[C@H]2CN1C(=O)c1ccccc1
- composite z-score [1]: 1.19
- z-score [2]: -2.18 (inactive)
- z-score [3]: 0.165 (inactive)
- z-score [4]: 1.92 (inactive)
- z-score [5]: 0.577 (inactive)
- composite z-score [6]: 1.86
- composite z-score [7]: 1.17
- composite z-score (Torsin-1A (Homo sapiens) [8]): -0.128
- composite z-score (Torsin-1A (Homo sapiens) [9]): 1.04
- composite z-score [10]: -0.127

Structure (SMILES): C=CCC(OC(C)=O)[C@@H]1[C@@H](N(Cc2ccc(-c3ccccc3)cc2)C(=O)c2cccc3ccccc23)c2cc(OCCCO)ccc2N1C(=O)c1ccc(-c2ccccc2)cc1 (stereo not given in full)
- composite z-score [1]: 0.0826
- z-score [2]: -1.6 (inactive)
- z-score [3]: -0.915 (inactive)
- z-score [4]: 0.6 (inactive)
- z-score [5]: -0.531 (inactive)
- composite z-score [6]: 0.232
- composite z-score [7]: 0.0979
- composite z-score (Torsin-1A (Homo sapiens) [8]): -0.0396
- composite z-score (Torsin-1A (Homo sapiens) [9]): 0.499
- composite z-score [10]: 0.362

Structure (SMILES): CC(C)N1C(=O)c2ccccc2[C@](C)(C(=O)NCCN2CCOCC2)[C@@H]1c1ccc(CO)cc1
- composite z-score [1]: -0.568
- z-score [2]: 0.0068 (inactive)
- z-score [3]: 0.358 (inactive)
- z-score [4]: 0.585 (inactive)
- z-score [5]: -0.875 (inactive)
- composite z-score [6]: -0.854
- composite z-score [7]: -0.0719
- composite z-score (Torsin-1A (Homo sapiens) [8]): 0.0436
- composite z-score (Torsin-1A (Homo sapiens) [9]): 0.212
- composite z-score [10]: -0.776

Structure (SMILES): C=C[C@H](OC)[C@@H](OC(=O)Nc1ccc(OC)cc1)c1ccc(O)c(F)c1
- composite z-score [1]: -0.311
- z-score [2]: -3.6 (inactive)
- z-score [3]: -0.689 (inactive)
- z-score [4]: 1.24 (inactive)
- z-score [5]: 3.4 (inactive)
- composite z-score [6]: -1.2
- composite z-score [7]: -0.179
- composite z-score (Torsin-1A (Homo sapiens) [8]): 0.732
- composite z-score (Torsin-1A (Homo sapiens) [9]): -0.11
- composite z-score [10]: 0.665

Structure (SMILES): COc1ccccc1CN1C(=O)c2ccccc2[C@@]2(Cc3ccccc3N(CC(C)C)C2=O)[C@@H]1c1ccc(CO)cc1
- composite z-score [1]: -0.37
- z-score [2]: 0.332 (inactive)
- z-score [3]: 0.8 (inactive)
- z-score [4]: -0.412 (inactive)
- z-score [5]: 0.462 (inactive)
- composite z-score [6]: -0.551
- composite z-score [7]: 0.027
- composite z-score (Torsin-1A (Homo sapiens) [8]): -0.913
- composite z-score (Torsin-1A (Homo sapiens) [9]): -0.0676
- composite z-score [10]: -0.452

Structure (SMILES): COC(=O)[C@@]1(Cc2ccc(OC)cc2)[C@H]2c3cc(C(=O)N4CCCC4)n(Cc4ccc(C)c(F)c4F)c3C[C@H]2CN1C(=O)c1ccccc1
- composite z-score [1]: 0.634
- z-score [2]: -2.92 (inactive)
- z-score [3]: 0.605 (inactive)
- z-score [4]: -1.15 (inactive)
- z-score [5]: -0.572 (inactive)
- composite z-score [6]: 1.81
- composite z-score [7]: 0.289
- composite z-score (Torsin-1A (Homo sapiens) [8]): -0.429
- composite z-score (Torsin-1A (Homo sapiens) [9]): 0.839
- composite z-score [10]: -0.746
